Structures are written as SMILES. Activity calls are given as the source filed them. How the source made its calls: active means hit-call score of the fitted dose curve at least 0.9, where 1 is the maximum; inactive means score below 0.9.

The nature of this assay: ATG_CMV_CIS: Attagene CIS-FACTORIAL HepG2 Assay for human CMV (Internal Marker) (AID 2282928).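 Further: endpoint acts as a background internal control marker rather than a target.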 The settings on record: HepG2 CMV promoter reporter, transcription factor profiling; actives raise or lower the signal. As to the method:
ATG_CIS is a cell-based, multiplexed-readout assay that uses HepG2, a human liver cell line, with measurements taken at 24 hours after chemical dosing in a 24-well plate.ATG_CMV_CIS is one of 52 assay component(s) measured or calculated from the ATG_CIS assay. It is designed to make measurements of mRNA induction, a form of inducible reporter, as detected with fluorescence intensity signals by Reverse transcription polymerase chain reaction (RT-PCR) and Capillary electrophoresis technology.Data from the assay component ATG_CMV_CIS was analyzed into 1 assay endpoint. This assay endpoint, ATG_CMV_CIS, was analyzed with bidirectional fitting relative to DMSO as the negative control and baseline of activity. Using a type of inducible reporter, measures of mRNA for gain or loss-of-signal activity can be used to understand the background control at the transcription factor-level as they relate to the gene . Furthermore, this assay endpoint can be referred to as a secondary readout, because this assay has produced multiple assay endpoints where this one serves a background control function. To generalize the intended target to other relatable targets, this assay endpoint is annotated to the background measurement intended target family, where the subfamily is internal marker.
Human liver HepG2 cells are transiently transfected with multiple reporter transcription units (MRTUs) in 6-well plates using FuGene 6 reagent (Roche; 3 ml FuGene/1 mg DNA). The MRTU constructs are regulated by a cis-regulating element (promoter). […] A major difference between the CIS and TRANS system is that in CIS activities of endogenous TFs are measured, whereas the TRANS assay evaluates changes in activities of exogenous, chimeric NR-Gal4 proteins. […] At the end of 24 hour incubation, total RNA was isolated using TriZol reagent (Invitrogen). The isolated RNA is then reverse-transcribed using oligo(dT) primer and Mo-MLV reverse transcriptase (Invitrogen) with DNAse I (Ambion) treatment for 30 min. The one-tenth of the produced cDNA was amplified by PCR using Taq DNA polymerase (Invitrogen) and two reporter sequence-specific primers. The PCR products were fluorescently labeled by primer extension with 6-arboxyfluorescein (6-FAM) 5'-labeled reporter sequence-specific primer (2 min at 95 C, 20 s at 68 C and 10 min at 72 C) and these products were digested with 5U of HpaI (New England Biolabs) for 2h at 37 C. The fragments were purified using Qiaquick PCR columns (Qiagen), analyzed on an ABI 3130xL genetic analyzer (Applied Biosystems) with peak positions identified by using a set of X-rhodamine (ROX)-labeled MapMarker1000 molecular weight standards (BioVentures). The raw capillary electrophoresis data was processed using Attagraph software (Attagene).
As to `CC(=O)OCC(=O)[C@@]12N=C(C)O[C@@H]1C[C@H]1[C@@H]3CCC4=CC(=O)C=C[C@]4(C)[C@H]3[C@@H](O)C[C@@]12C`, the compound was called inactive. `C=CC(=O)NC(C)(C)CS(=O)(=O)O`: the call was inactive. Turning to `C=C[C@](C)(O)CC[C@@H]1[C@@]2(C)CCCC(C)(C)[C@@H]2CC[C@@]1(C)O`, the call was inactive. Turning to `O=c1c2ccccc2oc2ccccc12`, the compound was called inactive. Regarding `CC(=O)OCC(C)OC(C)=O` (stereo not given), the call was inactive.

`Nc1nc2ccccc2[nH]1`: the result was inactive. Still for that read-out and setting: the entry for `O=C(Nc1ccccc1)c1ccccc1O` is “inactive”. As a reminder, the AC50 is the midpoint of the concentration-response curve, whichever way the signal moves. Turning to `CC(C)c1ccc2cc(C(C)C)ccc2c1`, the AC50 was 45.5 µM (active). Turning to `NC(=O)N=NC(N)=O`, the call was inactive. Same read-out and setting: for `COc1ccc(-c2coc3cc(O)ccc3c2=O)cc1` the value was “inactive”; for `O=Cc1ccc(CO)o1`, “inactive”.

Regarding `CCOC(=O)CC`, the compound was classed as inactive. The same measure, in the same setting: the entry for `Cc1cccc(N(C)C(=S)Oc2ccc3ccccc3c2)c1` is “inactive”. Turning to `C=C[Si](OC(C)=O)(OC(C)=O)OC(C)=O`, the compound was called inactive. In the case of `CC(C)(c1cc(Br)c(OCCO)c(Br)c1)c1cc(Br)c(OCCO)c(Br)c1`, the AC50 was 36.7 µM (active).

With `CC(C)COC(=O)C=Cc1ccccc1`, the compound was classed as inactive. Still for that read-out and setting: for `Nc1cccc(C(F)(F)F)c1` the value was “inactive”; for `CCCCCCCCC(=O)OCC`, “inactive”. Regarding `CC(C)(C)c1ccc(N)cc1`, the outcome was inactive. On the same count and under the same terms, the entry for `CN(C)CCCN(C)C` is “inactive”.

Consider `O=C(OCC1CCC2OC2C1)C1CCC2OC2C1` (stereo not given), for which the compound was classed as inactive. The same measure, in the same setting: for `O=C(O)C(c1ccc(Cl)cc1)c1ccc(Cl)cc1` the value was “inactive”; for `Nc1ccc(-c2ccc(F)cc2)cc1`, “inactive”. For `CC(C)CCCCCOC(=O)CCS`, the outcome was inactive. On the same count and under the same terms, for `CC(=O)OC(C)C` the value was “inactive”; for `COc1ccc(C(Cl)=C(c2ccc(OC)cc2)c2ccc(OC)cc2)cc1`, “inactive”; for `C(=CC=Nc1ccccc1)C=CNc1ccccc1`, “inactive”. Still for that read-out and setting: for `CCCCC(CC)COC(=O)c1ccccc1` (stereo not given) the value was “inactive”. Turning to `ON(Cc1ccccc1)Cc1ccccc1`, the call was inactive. As for `COCCOCCOCCOCCOC`, the result was inactive. For the compound `Cn1c([N+](=O)[O-])cnc1COC(N)=O`, the call was inactive. Take `O=C1C(N(CO)C(=O)NCO)N(CO)C(=O)N1CO` (stereo not given): the compound was called inactive. For `Nc1ccc(Cl)cc1Cl`, the outcome was inactive. Same read-out and setting: for `CCCCC/C=C\C/C=C\CCCCCCCC(=O)OC` the value was “inactive”; for `COC(=O)c1cc(Cl)ccc1[N+](=O)[O-]`, “inactive”; for `O=C1CCCC1`, “inactive”.

As to `Cn1c(=O)[nH]c2ncn(C)c2c1=O`, the call was inactive. The same measure, in the same setting: for `O=C(O)c1ccccc1Nc1cccc(C(F)(F)F)c1` the value was “inactive”. `O=C(c1ccccc1)C1CCC1`: the compound was classed as inactive. Turning to `CC1=Nc2ccc3ccccc3c2C1(C)C`, the AC50 is 66.4 µM (active).

(Values after PubChem BioAssay (EPA / NIEHS).)
